# Measurements published in PubChem BioAssay.
# A number with no mark means an inactive call. Active and inactive are the calls of the source.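 How the source made its calls, unless noted: active means mean inhibition over 43.08%, the solvent-only control mean plus 3 SD; inactive means the rest.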
# Molecular target: Nuclear receptor coactivator 3 (Homo sapiens) (UniProt Q9Y6Q9)
# Assay: SRC3 coactivator transcriptional activity inhibitors, confirmation, cell-based, luminescence, quadruplicate (AID 588792);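 further: 0% = DMSO treated cells and 100% = gossypol at 36 µM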
# Settings: HEK293 GAL4-SRC3 luciferase reporter, at 3.6 µM, active compounds read high
# Sequence of Nuclear receptor coactivator 3 (Homo sapiens) (Q9Y6Q9 whole entry, looked up): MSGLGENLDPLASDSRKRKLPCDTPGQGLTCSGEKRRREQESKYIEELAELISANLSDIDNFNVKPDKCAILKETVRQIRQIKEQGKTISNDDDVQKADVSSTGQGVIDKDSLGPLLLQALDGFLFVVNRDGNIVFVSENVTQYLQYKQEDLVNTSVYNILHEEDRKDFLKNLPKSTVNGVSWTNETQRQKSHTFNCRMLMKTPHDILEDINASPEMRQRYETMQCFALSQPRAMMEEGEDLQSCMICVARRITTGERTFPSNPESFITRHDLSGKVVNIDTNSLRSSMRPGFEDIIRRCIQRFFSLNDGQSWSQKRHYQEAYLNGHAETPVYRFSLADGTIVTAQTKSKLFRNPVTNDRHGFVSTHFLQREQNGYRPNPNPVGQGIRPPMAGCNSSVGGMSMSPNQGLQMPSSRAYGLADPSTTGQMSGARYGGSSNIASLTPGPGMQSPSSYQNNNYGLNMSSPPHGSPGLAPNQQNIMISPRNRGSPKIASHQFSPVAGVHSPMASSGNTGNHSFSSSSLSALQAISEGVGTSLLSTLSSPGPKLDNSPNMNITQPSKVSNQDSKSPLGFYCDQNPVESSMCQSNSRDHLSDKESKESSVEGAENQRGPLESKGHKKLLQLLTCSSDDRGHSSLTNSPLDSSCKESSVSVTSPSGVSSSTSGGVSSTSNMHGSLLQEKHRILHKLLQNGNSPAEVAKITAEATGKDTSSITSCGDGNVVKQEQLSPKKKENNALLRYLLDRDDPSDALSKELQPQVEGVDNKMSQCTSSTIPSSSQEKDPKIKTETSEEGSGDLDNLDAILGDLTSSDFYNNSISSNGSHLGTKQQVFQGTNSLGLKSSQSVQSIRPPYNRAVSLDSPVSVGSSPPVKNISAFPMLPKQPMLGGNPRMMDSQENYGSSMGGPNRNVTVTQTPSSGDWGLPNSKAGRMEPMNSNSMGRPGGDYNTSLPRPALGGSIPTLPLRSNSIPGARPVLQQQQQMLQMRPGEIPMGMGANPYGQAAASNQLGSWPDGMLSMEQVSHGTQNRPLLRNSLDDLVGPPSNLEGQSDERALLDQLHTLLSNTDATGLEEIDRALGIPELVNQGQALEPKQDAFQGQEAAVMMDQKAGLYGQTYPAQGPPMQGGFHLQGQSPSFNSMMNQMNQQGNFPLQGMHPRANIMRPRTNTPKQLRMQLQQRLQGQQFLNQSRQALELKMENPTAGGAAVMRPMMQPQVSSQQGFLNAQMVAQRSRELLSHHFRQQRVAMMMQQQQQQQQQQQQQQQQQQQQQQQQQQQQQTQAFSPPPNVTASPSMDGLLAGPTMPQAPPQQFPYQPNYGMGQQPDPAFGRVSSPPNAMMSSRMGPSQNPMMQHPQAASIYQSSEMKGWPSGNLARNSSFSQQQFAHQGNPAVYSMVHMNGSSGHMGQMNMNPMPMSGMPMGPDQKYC
row,SMILES,inhibition
1,COc1ccc(C)cc1NC(=O)c1nnn(Cc2cccc(F)c2)c1N,22.3%
2,Cc1ccc(-c2c[n+](Cc3ccc(Cl)c(Cl)c3)c3n2CCC3)cc1,17.6%
3,CC1CCc2sc3ncnc(N4CCOCC4)c3c2C1 (stereo not given),32.5%
4,Cc1ccc(C(=O)OCC(=O)Nc2sccc2C(N)=O)cc1NC(=O)c1ccco1,18.4%
5,CC(C)(C)OC(=O)NCc1ccc(CNC(=O)c2[nH]cnc2C(=O)NC2CCN(C(=O)OC(C)(C)C)CC2)cc1,4.73%
6,COc1cc(NC(=O)c2cccs2)c(C(=O)OCC(=O)c2cc(C)n(-c3ccc(F)cc3)c2C)cc1OC,5.85%
7,CC1(C)C2CCC(C2)C1C/C=N/NC(N)=S (stereo not given),17.5%
8,CCC(=O)NC(c1cccs1)c1cc(Cl)c2cccnc2c1O (stereo not given),20.9%
9,O=C(N/N=C/c1cc(Cl)ccc1O)c1cccnc1,15.7%
10,COc1ccc(OCc2nn3c(-c4ccco4)nnc3s2)cc1,-8.03%
11,Cc1nn(C)c(C)c1CN(C)C(=O)c1cnn2c1NC(c1ccccc1)CC2C(F)(F)F (stereo not given),21.2%
12,OC[C@H]1O[C@@H](Oc2ccc(O)cc2)[C@H](O)[C@@H](O)[C@@H]1O,7.6%
13,CCOC(=O)c1c(C)[nH]c2c1-c1ccccc1C(=O)C2=O,95.1% (active)
14,CCOC(=O)c1cnc(SC2CC(=O)N(c3cccc(OC)c3)C2=O)nc1N (stereo not given),9.15%
15,COc1ccc(NC(=O)c2oc3ccc(S(=O)(=O)N4CCC5(CC4)OCCO5)cc3c2C)cc1,5.45%
16,CCN(C(=O)COC(=O)/C(=C/c1ccccc1)n1nnnc1C)C1CCCCC1,26.9%
17,OCCNCCOc1ccc(Cl)c(Cl)c1,5.72%
18,CCCCCCCOC(=O)C[N+](C)(C)CCOC1CC2CCC1(C)C2(C)C (stereo not given),-17.6%
19,O=c1[nH]c(=O)n(C2CC(O)C(CO)O2)cc1I (stereo not given),23.1%
20,O=C(NCCCn1ccnc1)C(=O)NCc1ccc(Cl)cc1,20.3%

row,SMILES,inhibition
1,Cn1nc(C(C)(C)C)cc1C(=O)NCc1ccc(N2CCCC2=O)cc1,10.7%
2,CCCCCCCNC(=O)C1(CC2CC(c3ccc(Cl)cc3)=NO2)CCN(C(=O)c2cc(OCC)c(OCC)c(OCC)c2)CC1 (stereo not given),20.9%
3,COc1ccc(-c2cc(C(=O)N(C)Cc3ccc(OC)c(OC)c3OC)c3ccccc3n2)cc1OC,8.88%
4,CCC(C)(CC(=O)O)CC(=O)Nc1cc(C(F)(F)F)cc(C(F)(F)F)c1 (stereo not given),9.02%
5,Cc1cccc(NC(=O)c2cc(-c3cccnc3)nc3c(C)cccc23)n1,7.37%
6,O=C(Nc1ccc(S(=O)(=O)Nc2ccc(F)cc2)cc1)c1ccc(CN2CCOCC2)cc1,7.38%
7,CCOC(=O)CC/C(C)=N\N=C1\SC(CC(=O)O)C(=O)N1c1ccccc1 (stereo not given),0.21%
8,CCOc1cccc(/C=N/NC(=O)c2cc(-c3cccn3C)n[nH]2)c1O,26%
9,COc1ccc(C2OC(=O)CC2C(=O)NCc2ccc(F)cc2)cc1OC (stereo not given),-5.31%
10,Cc1nnnn1/C(=C\c1ccccc1)C(=O)OCC(=O)Nc1cccc(S(=O)(=O)N(C)C)c1,-9.38%
11,O=C(O)c1ccc(Cl)c(S(=O)(=O)NCc2cccnc2)c1,0.83%
12,COC(=O)/C(C#N)=C\c1c(OC)[nH]c2ccccc12,18.6%
13,Cc1ccc(Cl)cc1N1CCN(C(c2ccc(C#N)cc2)c2nnnn2C2CCCC2)CC1 (stereo not given),1.29%
14,CC(=O)c1c(C)[nH]c(C(=O)Nc2ccc(Cl)c(S(=O)(=O)N3CCOCC3)c2)c1C,18.6%
15,CC1CCCC=CC2CC(OC(=O)CN(C)C)CC2C(O)C=CC(=O)O1 (stereo not given),65.1% (active)
16,COC(=O)N/N=C/c1cn(Cc2ccc(Cl)cc2Cl)c2ccccc12,18.6%
17,COc1ccc2c(c1)-c1c(ssc1=S)C(C)(C)N2S(=O)(=O)c1ccc(C)cc1,2.95%
18,CC(=O)Nc1nc(C)c(-c2csc(Nc3cccc([N+](=O)[O-])c3)n2)s1,7.09%
19,CC(=O)c1cc(CC=C(C)C)c(O)c(CC=C(C)C)c1O,4.99%
20,COC(=O)c1ccc2c(c1)C(C)(C)C(/C=C/c1ccc(O)cc1)=[N+]2C,66.6% (active)

# Tested on: transactivating tegument protein VP16 (Human herpesvirus 1), Gal4-VP16 luciferase reporter
# Assay: VP16 transactivation inhibitors, counter-screen for SRC3 inhibitor project, cell-based, luminescence, high throughput (AID 588794; in the data active means inhibition above about 30%)
# Settings: mammalian cells, VP16-driven luciferase reporter luminescence; at 3.6 µM; active compounds read high
row,SMILES,inhibition
1,COc1ccc(C)cc1NC(=O)c1nnn(Cc2cccc(F)c2)c1N,26.1%
2,Cc1ccc(-c2c[n+](Cc3ccc(Cl)c(Cl)c3)c3n2CCC3)cc1,25.3%
3,CC1CCc2sc3ncnc(N4CCOCC4)c3c2C1 (stereo not given),29.8% (active)
4,Cc1ccc(C(=O)OCC(=O)Nc2sccc2C(N)=O)cc1NC(=O)c1ccco1,11.5%
5,CC(C)(C)OC(=O)NCc1ccc(CNC(=O)c2[nH]cnc2C(=O)NC2CCN(C(=O)OC(C)(C)C)CC2)cc1,-0.72%
6,COc1cc(NC(=O)c2cccs2)c(C(=O)OCC(=O)c2cc(C)n(-c3ccc(F)cc3)c2C)cc1OC,2.26%
7,CC1(C)C2CCC(C2)C1C/C=N/NC(N)=S (stereo not given),13.4%
8,CCC(=O)NC(c1cccs1)c1cc(Cl)c2cccnc2c1O (stereo not given),25.6%
9,O=C(N/N=C/c1cc(Cl)ccc1O)c1cccnc1,41.4% (active)
10,COc1ccc(OCc2nn3c(-c4ccco4)nnc3s2)cc1,-4.08%
11,Cc1nn(C)c(C)c1CN(C)C(=O)c1cnn2c1NC(c1ccccc1)CC2C(F)(F)F (stereo not given),3.17%
12,OC[C@H]1O[C@@H](Oc2ccc(O)cc2)[C@H](O)[C@@H](O)[C@@H]1O,-4.32%
13,CCOC(=O)c1c(C)[nH]c2c1-c1ccccc1C(=O)C2=O,91.5% (active)
14,CCOC(=O)c1cnc(SC2CC(=O)N(c3cccc(OC)c3)C2=O)nc1N (stereo not given),6.73%
15,COc1ccc(NC(=O)c2oc3ccc(S(=O)(=O)N4CCC5(CC4)OCCO5)cc3c2C)cc1,8.97%
16,CCN(C(=O)COC(=O)/C(=C/c1ccccc1)n1nnnc1C)C1CCCCC1,27%
17,OCCNCCOc1ccc(Cl)c(Cl)c1,2.08%
18,CCCCCCCOC(=O)C[N+](C)(C)CCOC1CC2CCC1(C)C2(C)C (stereo not given),9.62%
19,O=c1[nH]c(=O)n(C2CC(O)C(CO)O2)cc1I (stereo not given),11.8%
20,O=C(NCCCn1ccnc1)C(=O)NCc1ccc(Cl)cc1,-1.8%

row,SMILES,inhibition
1,Cn1nc(C(C)(C)C)cc1C(=O)NCc1ccc(N2CCCC2=O)cc1,38.8% (active)
2,CCCCCCCNC(=O)C1(CC2CC(c3ccc(Cl)cc3)=NO2)CCN(C(=O)c2cc(OCC)c(OCC)c(OCC)c2)CC1 (stereo not given),0.73%
3,COc1ccc(-c2cc(C(=O)N(C)Cc3ccc(OC)c(OC)c3OC)c3ccccc3n2)cc1OC,6.51%
4,CCC(C)(CC(=O)O)CC(=O)Nc1cc(C(F)(F)F)cc(C(F)(F)F)c1 (stereo not given),-3.88%
5,Cc1cccc(NC(=O)c2cc(-c3cccnc3)nc3c(C)cccc23)n1,1.11%
6,O=C(Nc1ccc(S(=O)(=O)Nc2ccc(F)cc2)cc1)c1ccc(CN2CCOCC2)cc1,38.6% (active)
7,CCOC(=O)CC/C(C)=N\N=C1\SC(CC(=O)O)C(=O)N1c1ccccc1 (stereo not given),-4.68%
8,CCOc1cccc(/C=N/NC(=O)c2cc(-c3cccn3C)n[nH]2)c1O,40% (active)
9,COc1ccc(C2OC(=O)CC2C(=O)NCc2ccc(F)cc2)cc1OC (stereo not given),-5.19%
10,Cc1nnnn1/C(=C\c1ccccc1)C(=O)OCC(=O)Nc1cccc(S(=O)(=O)N(C)C)c1,13.2%
11,O=C(O)c1ccc(Cl)c(S(=O)(=O)NCc2cccnc2)c1,-9.62%
12,COC(=O)/C(C#N)=C\c1c(OC)[nH]c2ccccc12,12.4%
13,Cc1ccc(Cl)cc1N1CCN(C(c2ccc(C#N)cc2)c2nnnn2C2CCCC2)CC1 (stereo not given),22.5%
14,CC(=O)c1c(C)[nH]c(C(=O)Nc2ccc(Cl)c(S(=O)(=O)N3CCOCC3)c2)c1C,-16.6%
15,CC1CCCC=CC2CC(OC(=O)CN(C)C)CC2C(O)C=CC(=O)O1 (stereo not given),71.2% (active)
16,COC(=O)N/N=C/c1cn(Cc2ccc(Cl)cc2Cl)c2ccccc12,0.26%
17,COc1ccc2c(c1)-c1c(ssc1=S)C(C)(C)N2S(=O)(=O)c1ccc(C)cc1,13.9%
18,CC(=O)Nc1nc(C)c(-c2csc(Nc3cccc([N+](=O)[O-])c3)n2)s1,-11.4%
19,CC(=O)c1cc(CC=C(C)C)c(O)c(CC=C(C)C)c1O,-4.39%
20,COC(=O)c1ccc2c(c1)C(C)(C)C(/C=C/c1ccc(O)cc1)=[N+]2C,52.8% (active)
